# Reference: the supplement of paper PMC7858590
# Values joined by “and” are separate entries in the source; they are usually repeats but may differ in a detail not shown here. Identical values can stand only once.
# Tested on: human monocyte-derived macrophages (polarized)
# Test: cell shape (eccentricity) Z-score vs DMSO control; higher = more elongated, M2-like morphology
# Conditions: 5 µM; 24 h; macrophage state: M1-polarized (IFNg + TNFa), cytokines present during treatment
# Experimental: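 Primary-screen hits were rescreened on polarized hMDMs with the differentiating cytokines (IL-4 + IL-13 or IFNg + TNFa) kept in the medium during treatment with compound at 5 uM for 24 h. The eccentricity Z-score vs DMSO wells is averaged over experiments.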
row,Compound,cell shape (Z-score)
1,CN1CCN(c2nc(C3=C(c4c[nH]c5ccccc45)C(=O)NC3=O)c3ccccc3n2)CC1,-0.285
2,COc1cccc(NC(=O)/C=C/c2ccc(Cl)cc2)c1,4.58
3,O=C1c2ccccc2-c2n[nH]c3cccc1c23,9.54
4,CC(N)C(=O)OC(C)(C)Cc1ccc(Cl)cc1 (stereo not given),-2.3
5,Cc1nc(Nc2ncc(C(=O)Nc3c(C)cccc3Cl)s2)cc(N2CCN(CCO)CC2)n1,19.8
6,N#Cc1ccc(COC[C@H]2O[C@@H](n3c(NCc4ccc(Cl)c(Cl)c4)nc4c(N)ncnc43)[C@H](O)[C@@H]2O)cc1,-3.47
7,CC[C@H]1OC(=O)[C@H](C)[C@@H](O[C@H]2C[C@@](C)(OC)[C@@H](O)[C@H](C)O2)[C@H](C)[C@@H](O[C@@H]2O[C@H](C)C[C@H](N(C)C)[C@H]2O)[C@](C)(O)C[C@@H](C)C(=O)[C@H](C)[C@@H](O)[C@]1(C)O,-5.37
8,O=C(Nc1ccc(OC(F)(F)F)cc1)c1sccc1NCc1ccnc2ccccc12,3.81
9,OC[C@H](Cc1ccccc1)Nc1nc(Oc2ccc3c(c2)CCC3)nc2c1ncn2Cc1ccc(-c2ccccc2)cc1,7.52
10,NC(=O)Nc1cc(-c2cccc(F)c2)sc1C(=O)N[C@H]1CCCNC1,7.81
11,c1ccc(-c2[nH]ncc2-c2ccnc3ccccc23)nc1,2.26
12,O=c1cc(-c2ccccc2F)[nH]c2cc3c(cc12)OCO3,0.5
13,O=C(OC1C=C(CO)C2C(OC3OC(CO)C(O)C(O)C3O)OC=CC12O)c1ccc(O)cc1 (stereo not given),3.32
14,CNC(=O)c1ccccc1Sc1ccc2c(/C=C/c3ccccn3)n[nH]c2c1,8.44 and 13.2
15,CN1CCN(CCOc2cc(OC3CCOCC3)c3c(Nc4c(Cl)ccc5c4OCO5)ncnc3c2)CC1,4.07
16,C[C@@H](Oc1cc(-c2cnn(C3CCNCC3)c2)cnc1N)c1c(Cl)ccc(F)c1Cl,7.6
17,COc1cc(OC)c(/C=C/S(=O)(=O)Cc2ccc(OC)c(NCC(=O)O)c2)c(OC)c1,-2.86
18,N#CCNC(=O)c1ccc(-c2ccnc(Nc3ccc(N4CCOCC4)cc3)n2)cc1,22.9
19,COc1cc(-c2ccc(=O)[nH]n2)ccc1OC(F)F,-4.29
20,CCCCOC(=O)c1ccc(N)cc1,-0.788
21,CO[C@H]1C[C@H](O[C@@H]2/C(C)=C/C[C@@H]3C[C@@H](C[C@]4(CC[C@H](C)[C@@H](C5CCCCC5)O4)O3)OC(=O)[C@@H]3C=C(C)/C(=N/O)[C@H]4OC/C(=C\C=C\[C@@H]2C)[C@]43O)O[C@@H](C)[C@@H]1O,17.6
22,COC(=O)C(CCCN=C(N)N)NC(=O)CCCc1c(-c2ccccc2)[nH]c2c(F)cc(F)cc12 (stereo not given),0.683
23,O=C(O[C@@H]1Cc2c(O)cc(O)cc2O[C@@H]1c1cc(O)c(O)c(O)c1)c1cc(O)c(O)c(O)c1,-2.7
24,CC(C)C[C@@H](C=O)NC(=O)[C@H](CC(C)C)NC(=O)[C@H](CC(C)C)NC(=O)OCc1ccccc1,4.21
25,CCCCCc1c2c(cc(O)c1C(=O)O)OC(=O)c1c(cc(OC)cc1C(=O)CCCC)O2,2.35
26,O=C(O)C[C@H](O)C[C@H](O)/C=C/c1c(C2CC2)nc2ccccc2c1-c1ccc(F)cc1,5.72

# Same assay, conditions: 5 µM; 24 h; macrophage state: M2-polarized (IL-4 + IL-13), cytokines present during treatment
row,Compound,cell shape (Z-score)
1,COc1ccc(C(=O)CC2(O)C(=O)Nc3c(Cl)ccc(Cl)c32)cc1 (stereo not given),-16.1
2,c1ccc2cc(C3=NCCN3)ncc2c1,0.271
3,COC(=O)Nc1nc2cc(Sc3ccccc3)ccc2[nH]1,-6.87
4,CC1(C)O[C@@H]2C[C@H]3[C@@H]4CCC5=CC(=O)CC[C@]5(C)[C@@]4(F)[C@@H](O)C[C@]3(C)[C@]2(C(=O)CCl)O1,-13.7
5,Cc1ccc(O)c(N=Nc2ccccc2)n1,-1.32
6,CN1[C@@H](CC(=O)c2ccccc2)CCC[C@H]1C[C@H](O)c1ccccc1,4.11
7,CC(=O)O[C@@H]1C[C@H]2C(C)(C)C(=O)CC[C@]2(C)[C@H]2CC[C@@]3(C)[C@H](c4ccoc4)OC(=O)[C@H]4O[C@]43[C@@]21C,-5.73
8,CC(C)C1C2CCC(C2)C1N (stereo not given),-1.17
9,CCCc1c(OCC(O)COc2ccc3c(=O)cc(C(=O)O)oc3c2CCC)ccc(C(C)=O)c1O (stereo not given),-2.27
